High-throughput results as filed in PubChem.
Rab9 prom act: activates the Rab9 promoter; actives 2.8% (n = 320,000); AID 485297; Potency, µM (highest dose often 9.22 µM), without a hit: at the top dose activation, negative = inhibition, actives largely listed as activators; Huh7 Rab9 promoter-luciferase reporter, luminescence, 24 h; note: % of control where 0% means no effect; nearly all actives have a fitted effect of over 60% in size
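Huh7 reporter line, Rab9 promoter upstream of luciferase. Compound exposure 24 h at 37 °C in reduced-serum medium with 10% FBS. Read-out: luminescence.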
ELG1 genotox: induces genotoxicity in HEK293T cells with luciferase-tagged ELG1; HEK293T ELG1-luciferase reporter, luminescence, 16 h; Potency, µM (doses to about 46 µM), without a hit: at the top dose activity change, positive = activation, usual class: activators; actives 1.3% (n = 330,000); AID 504466; note: % of control where 0% means no effect; nearly all actives have a fitted effect of over 60% in size
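Step 1: seed 2,000 HEK293T ELG1-luciferase cells per well. Step 2: add compound or DMSO, incubate 16 hr at 37 °C. Step 3: ONE-Glo, 30 min at room temperature, read luminescence.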
ELG1 repair inh: inhibitors of ELG1-dependent DNA repair in HEK293T cells. HEK293T ELG1-luciferase reporter, luminescence, 16 h; DNA damage induced by 5-fluorouridine. Potency, µM (doses to about 46.1 µM), for the others: at the top dose activity change, negative = inhibition, most hits filed as inhibitors. actives 2.3% (n = 330,000). AID 504467; note: % is set by controls: 0 for no effect and ±100 for the full control effect; nearly all actives have a fitted effect of over 55% in size
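In this reporter screen, reduction of luminescence relative to DMSO vehicle indicated activity. Compounds and 5-fluorouridine were added together to 2,000 cells per well, incubated for 16 hr at 37 °C, then developed with ONE-Glo.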
NPC1 prom act: activators of NPC1 promoter. Huh7 NPC1 promoter luciferase reporter, 24 h. Potency, µM (highest dose often 9.22 µM), inactives show at the highest dose activation, hits mostly activators. actives 2.4% (n = 320,000). AID 485313; note: % of control where 0% means no effect; nearly all actives have a fitted effect of over 60% in size
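Cells: Huh7 expressing luciferase under the NPC1 promoter, 1500/well. Seeded 2 h, compound added, incubated 24 h at 37 °C. Luciferase reagent, 10 min ambient, then luminescence.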
FLuc counter: firefly luciferase modulation, counter-screen for miR-21 project | P08659 | purified FLuc, Km substrates, luminescence inhibition | Potency, µM (series often up to 57.5 µM), inactives show at the top dose activity change, negative = inhibition, usual class: inhibitors | actives 6.9% (n = 360,000) | AID 588342;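 note: plate controls were vehicle for no effect and reference inhibitor for full effect; nearly all actives have a fitted effect of over 55% in size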
Target sequence (P08659 whole entry, looked up): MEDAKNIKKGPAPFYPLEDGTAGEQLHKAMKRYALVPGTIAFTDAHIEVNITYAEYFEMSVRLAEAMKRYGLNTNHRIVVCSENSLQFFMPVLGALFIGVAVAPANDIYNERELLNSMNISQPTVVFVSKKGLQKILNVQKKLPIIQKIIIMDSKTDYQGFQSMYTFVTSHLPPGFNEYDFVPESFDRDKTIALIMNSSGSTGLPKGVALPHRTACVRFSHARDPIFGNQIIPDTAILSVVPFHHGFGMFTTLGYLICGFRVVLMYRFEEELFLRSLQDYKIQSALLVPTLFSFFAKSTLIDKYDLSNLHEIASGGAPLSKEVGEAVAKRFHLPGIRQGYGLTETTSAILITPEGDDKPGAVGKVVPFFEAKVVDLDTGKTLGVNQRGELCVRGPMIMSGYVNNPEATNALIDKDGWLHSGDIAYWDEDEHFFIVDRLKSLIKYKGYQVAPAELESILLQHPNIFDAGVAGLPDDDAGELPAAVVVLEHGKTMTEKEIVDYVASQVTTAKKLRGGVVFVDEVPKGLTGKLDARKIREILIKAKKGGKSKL
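Purified P. pyralis luciferase (10nM final) with 10uM D-luciferin and 10uM ATP (Km levels) in 50mM Tris acetate pH 7.5, 10mM Mg acetate, 0.01% Tween-20, 0.05% BSA; qHTS 6-point titration, ~60 µM downward; luminescence read.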
SMN2 splice up: SMN2 splice variant enhancement | HEK293 SMN2-luciferase splicing reporter, luminescence, 30-36 h | Potency, µM (doses to about 46.1 µM), without a hit: at the highest dose activity change, positive = activation, actives largely listed as activators | actives 2.8% (n = 210,000); note: % of control where 0% means no effect; nearly all actives have a fitted effect of over 55% in size
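HEK293 cells carry an SMN2 minigene-luciferase reporter in which exon 7 inclusion puts luciferase in frame. Cells were seeded at 2000 cells/well, attached for 10-12 hours, then exposed to compounds for 30-36 hours at 37C before ONE-Glo luminescence.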
The depositor's hits bear a star; ? = inconclusive; . = no result given; [ ] = another dose, or the depositor's remark. Only some compounds are listed: those with a hit (about 9.2% of all), similar ones and a draw of the others. Calls come from the whole dose curve; as a rule, active = well fitted curve in the direction sought with a large enough effect; inconclusive = small, poorly fitted or top-dose-only effect, or another doubt; inactive = no such curve, though single readings can be large; an effect the other way counts as inactive or inconclusive. Potency is the fitted concentration of half-maximal effect.

SMILES | Rab9 prom act | ELG1 genotox | ELG1 repair inh | NPC1 prom act | FLuc counter | SMN2 splice up
COc1ccc(S(=O)(=O)N2CCC(CN3C(=O)c4cccc5cccc(c45)C3=O)CC2)cc1 | -1.3% | 1.5% | 10.3µM* | -0.5% | 0.9% | -8.6%[1.84 µM]
COCCN=C1OC(=O)N2C(=O)C3=C4C(C[C@H]5C(=O)N(CC(=O)OC)C(=O)[C@H]5[C@H]4[C@@]12Cc1ccccc1)[C@H]1C(=O)N(CC(=O)OC)C(=O)[C@H]1[C@H]3C (stereo partly drawn) | . | . | . | . | . | -3.5%
O=C(CSc1nc(NS(=O)(=O)c2ccccc2)cc(=O)[nH]1)Nc1ccc(F)cc1 | -1.2% | -0.1% | ? | -4.9% | 6.8% | 12.7%
Cc1ccc(-c2cc(C(=O)O)n(-c3ccc(S(N)(=O)=O)cc3)n2)cc1 | -6.2% | 3.2% | 2.6% | -0.6% | -6.4% | 9.7%
COc1cccc(C(=O)NCCC2=CCCCC2)c1 | 0.631µM* | ? | ? | 0.562µM* | 3.01µM* | ?
Cc1ccccc1C(=O)Nc1ccc2c(c1)C(=O)NC2=O | 0.2% | 3.6% | 23.9% | -0.2% | -1.6% | .
O=C(CSc1ccc(Cl)cc1)Nc1ncccn1 | 12.6% | 3.0% | ? | 5.6% | -9.8% | 1.8%
Cc1cc2c3c([nH]c2cc1S(=O)(=O)NCc1ccc(CN2CCCCCC2)o1)CCCC3=O | 1.1% | 0.1% | 1.6% | 4.9% | -1.9% | .
Cn1nnnc1SCc1ccc(C(=O)Nc2ccc(Br)cc2)cc1 | ? | ? | ? | ? | 6.01µM* | -2.4%
COc1ccc(N2CCN(C(=O)c3cc4c(C)nc5ccccc5c4o3)CC2)cc1 | -3.3% | -5.6% | ? | -3.9% | -0.9% | .
COc1ccc(C(=O)N/N=C/c2ccc(SC)cc2)cc1 | 3.1% | -1.6% | 11.0% | 6.2% | 6.75µM* | 10.9%
O=C(NCCc1cccs1)c1ccc(Cn2c(SCc3ccc(F)cc3)nc3cccnc32)cc1 | . | . | . | . | 2.13µM* | 18.9%
Cc1cccc(-c2nnc(-c3ccccc3)o2)c1 | ? | 8.2µM* | ? | ? | 9.53µM* | 11.2µM*
CCOc1ccc(/C=N/N2C(C)CCCC2C)cc1 (stereo not drawn) | 1.1%[1.84 µM] | 18.5% | ? | -4.4% | ? | .
COc1ccc(OC)c(NC(=O)c2cc3ccccc3cc2OC)c1 | 6.7% | 2.2% | 2.9% | 1.9% | 23.9µM* | .
COC(=O)/C(=C1\OC(=O)C(c2ccccc2)C1=O)c1ccccc1 (stereo not drawn) | . | . | . | . | . | 12.6µM*
CCn1c(SCC(=O)N2c3ccccc3Sc3ccccc32)nnc1-c1ccco1 | -1.3% | -4.6% | ? | -8.1% | 1.3% | -1.3%
O=S(=O)(/N=C(/Nc1nc2ccccc2s1)c1ccccc1)c1ccc(F)cc1 | ? | 14.5% | ? | 12.6% | 19µM* | .
COc1ccc(NC(=O)CSc2cn(CCNC(=O)c3ccc(OC)cc3)c3ccccc23)cc1 | . | . | . | . | ? | -28.3%
Cc1cc(/C=N/NC(=O)c2cccc(F)c2)c(C)n1-c1ccccc1 | 1.58µM* | ? | ? | 3.16µM* | 1.2µM* | 26.8%
O=C(Nc1ccc2c(c1)OCO2)c1ccc(CN2CCOCC2)cc1 | 29.1% | 18.4µM* | ? | ? | 15.1µM* | -4.9%
Clc1cccc(-c2cc3nc4c(c(N5CCNCC5)n3n2)CCCC4)c1 | 1.5% | 1.4% | ? | -9.0% | ? | -124.9%
CCc1nnc(NC(=O)C(=O)c2cc(C)n(-c3ccccc3)c2C)s1 | . | . | . | . | -5.6% | .
O=C(CSc1ccccc1)N1CCc2ccccc21 | 3.55µM* | ? | ? | 3.55µM* | 6.75µM* | 17.8µM*
O=C(/C=C\c1ccc2c(c1)OCO2)Nc1nnc(SCC(=O)OCc2ccccc2)s1 | -0.4% | 4.7% | -1.9% | -1.2% | -0.9% | -17.3%
SMILES | Rab9 prom act | ELG1 genotox | ELG1 repair inh | NPC1 prom act | FLuc counter | SMN2 splice up
Cc1cccc(NC(=O)C2=C(O)c3ccccc3N(C)S2(=O)=O)c1 | 0.6% | -2.2% | 11.2% | 0.6% | 16.9µM* | 14.0%
Cc1cc(C(=O)Nc2cnc3ccccc3c2)ccc1[N+](=O)[O-] | 2.24µM* | ? | ? | 1.41µM* | ? | 12.6µM*
CN=c1nc(-c2ccccc2)n(-c2ccccc2)s1 | -12.1%[46.1 µM] | ? | ? | -5.1%[46.1 µM] | 15.1µM* | ?
CCn1c(SCC(=O)Nc2cc(C)on2)nc2sc3c(c2c1=O)CCCC3 | 1.2% | 15.1% | 3.1% | 1.3% | -0.5% | 27.5%
O=S1(=O)c2ccccc2N(Cc2cccc(C(F)(F)F)c2)c2ccccc21 | . | . | . | . | -8.2% | .
CCOc1ccccc1CNC(=O)c1cccc(NC(=O)c2nsc3ccccc23)c1 | . | . | . | . | 6.01µM* | .
CC(=O)Nc1ccc(/C=N/Nc2nncc3ccccc23)cc1 | 1.12µM* | 15.4% | ? | 2.82µM* | 12µM* | .
CCOc1cc(/C=C2/C(=N)N3OC(C)=CC3=NC2=O)ccc1OCCOc1ccccc1 | -1.4% | 7.6% | 7.3% | 1.6% | 7.8% | -20.9%
Cc1ccc(/C=C/C(=O)N2CCCC(C)C2)cc1 (stereo not drawn) | 2.24µM* | 9.2µM* | ? | 1.26µM* | 3.01µM* | 1.12µM*
COC(=O)c1sccc1-c1ccc(C(=O)Nc2cccnc2)o1 | 3.55µM* | 16.2% | ? | 2.24µM* | 8.49µM* | 17.8µM*
CCOC(=O)c1ccc(NC(=O)CSc2nc(=O)n(CCN3CCOCC3)c3c2CCC3)cc1 | -1.1% | -0.9% | 4.7% | 1.4% | 4.4% | .
CCc1ccc(NC(=O)C(=S)NC2CCCCC2)cc1 | 0.631µM* | 8.2µM* | ? | 0.794µM* | 3.01µM* | .
CCC(C)N(C(=O)CSc1nnc(-c2cccs2)n1C1CC1)C1CCS(=O)(=O)C1 (stereo not drawn) | 10.3% | 1.0% | 13.6% | -0.7% | 0.8% | .
O=C(NC(=S)NCCC1=CCCCC1)c1ccc(Br)o1 | ? | 12.2% | ? | 21.0% | ? | 25.9%
c1ccc2c(C3=NNC(=NC4CC4)SC3)c[nH]c2c1 | 0.631µM* | ? | ? | ? | 1.51µM* | 2µM*
CCCCN(CC)CCCNC(=O)C1CCN(c2nc3ccc(CC)cc3s2)CC1 | . | . | . | . | 19µM* | -52.3%
C/C(=N\NC(=O)c1ccc(Cl)cc1)c1ccc(Br)s1 | 21.3% | -4.6% | ? | 16.2% | ? | -15.6%
CC(=O)c1c(C)[nH]c(C(=O)N2CCN(S(=O)(=O)c3ccc(C)cc3C)CC2)c1C | -7.1% | 1.0% | ? | -0.5% | -0.4% | .
S=C(c1ccc(-c2ccc(Cl)cc2Cl)o1)N1CCCCC1 | 2.82µM* | ? | ? | ? | 4.78µM* | 12.6µM*
CCOC(=O)c1cc2c(C)n(-c3ccc(N(C)C)cc3)c(C)c2cc(C(=O)OCC)c1=O | ? | 2.0% | ? | 28.7% | 1.69µM* | -22.6%
C=CCc1ccc(OCCCCN2CCC(C)CC2)c(OC)c1 | -2.0% | -0.8% | 7.7% | 6.4% | 0.8% | -12.8%
O=C(COc1ncnc2sccc12)NC1CCS(=O)(=O)C1 (stereo not drawn) | 2.1% | -3.1% | -4.0% | 0.6% | -0.4% | .
